Measurements published in PubChem BioAssay (Tox21).
Inconclusive results are not listed. Where a call stands in place of a potency, no number is given. Active and inactive are the calls of the source. The call rests on the fitted dose curve.

target: Peroxisome proliferator-activated receptor gamma (Homo sapiens) (UniProt P37231); experiment: qHTS assay to identify small molecule antagonists of the peroxisome proliferator-activated receptor gamma (PPARg) signaling pathway (AID 743191); details: HEK293H PPARg-UAS-bla, beta-lactamase ratio, antagonist, 17 h; series mostly up to 62.6 µM; further: nearly all actives have a fitted effect of over 30% in size
Sequence (P37231 whole entry, looked up): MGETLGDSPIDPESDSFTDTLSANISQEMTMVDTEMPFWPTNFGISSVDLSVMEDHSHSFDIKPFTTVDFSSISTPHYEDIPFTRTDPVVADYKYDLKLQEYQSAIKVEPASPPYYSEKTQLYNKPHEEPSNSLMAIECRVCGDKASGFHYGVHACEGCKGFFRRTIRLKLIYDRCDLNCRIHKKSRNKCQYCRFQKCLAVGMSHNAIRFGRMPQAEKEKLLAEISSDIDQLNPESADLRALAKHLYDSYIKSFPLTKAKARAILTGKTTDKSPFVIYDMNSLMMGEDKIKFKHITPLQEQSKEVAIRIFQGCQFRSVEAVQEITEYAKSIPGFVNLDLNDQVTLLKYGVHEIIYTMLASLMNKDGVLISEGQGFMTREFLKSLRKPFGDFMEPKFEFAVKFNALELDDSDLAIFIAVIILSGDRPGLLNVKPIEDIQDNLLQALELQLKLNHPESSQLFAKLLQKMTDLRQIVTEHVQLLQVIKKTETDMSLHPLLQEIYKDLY
From the text: U.S. Tox21 Program National Center for Advancing Translational Sciences [NCATS] NIH Chemical Genomics Center [NCGC] U.S. Environmental Protection Agency [EPA] National Institutes of Environmental Health Sciences [NIEHS] National Toxicology Program [NTP] U.S. Food and Drug Administration [FDA] Tox21 Assay Overview: The peroxisome proliferator-activated receptors (PPARs) are lipid-activated transcription factors of the nuclear receptor superfamily with three distinct subtypes namely PPAR alpha, PPAR delta (also called PPAR beta) and PPAR gamma (PPARg). All these subtypes heterodimerize with Retinoid X receptor (RXR) and these heterodimers regulate transcription of various genes. PPAR-gamma receptor (glitazone receptor) is involved in the regulation of glucose and lipid metabolism. To identify the compounds that inhibit PPAR-gamma signaling, GeneBLAzer PPAR gamma UAS-bla HEK293H cell line (Invitrogen, Carlsbad, CA, USA) containing a beta-lactamase reporter gene under control of an Upstream Activator Sequence (UAS) was used to screen the Tox21 compound library.
Tox21 Assay Protocol Summary: PPARg-bla cells were dispensed at 3000 cells/6uL/well in 1536-well black wall/clear bottom plates using a Multidrop Combi (Thermo Fisher Scientific, Waltham, MA) dispenser. After the assay plates were incubated at 37C and 5% CO2 for 5 h, 23 nL of compounds dissolved in DMSO, positive controls or DMSO only was transferred to the assay plate by a Pintool station (Kalypsys, San Diego, CA). The assay plates were incubated at 37C for 17 h. After 1 uL of LiveBLAzerTM B/G FRET substrate was added using a Bioraptr Flying Reagent Dispenser (FRD) workstation (Beckman Coulter, Indianapolis, IN, USA), the plates were incubated at room temperature for 1 h, and fluorescence intensity was measured by an Envision plate reader (PerkinElmer, Shelton, CT).
Potency means the concentration at half of the fitted maximal effect.

| Compound | Potency |
| --- | --- |
| CN(C)C(=O)Nc1cccc(C(F)(F)F)c1 | inactive |
| C[C@H]1C(=O)O[C@@H]2CCN3CC=C(COC(=O)[C@](C)(O)[C@]1(C)O)[C@H]23 | inactive |
| CCCOC(=O)c1ccccc1C(=O)OCCC | inactive |
| CCOP(=S)(OCC)Oc1cc(C)nc(C(C)C)n1 | inactive |
| Nc1ncc([N+](=O)[O-])s1 | inactive |
| O=[N+]([O-])c1ccc(Cl)c(Cl)c1 | inactive |
| CCOC(=O)CC(SP(=O)(OC)OC)C(=O)OCC (stereo not given) | inactive |
| Cc1cccc(N)c1 | inactive |
| COC(C)(C)CCCC(C)C/C=C/C(C)=C/C(=O)OC(C)C (stereo not given) | inactive |
| O=C/C=C/c1ccccc1 | inactive |
| Oc1c(Br)cc(Br)cc1Br | 43.7 µM (active) |
| COP(=S)(OC)SCN1C(=O)c2ccccc2C1=O | inactive |
| CC(C)(C)C(=O)CCl | inactive |
| CN(C)C(=O)Cl | inactive |
| Cc1cc(O)ccc1Cl | inactive |
| O=S(=O)(O)OOS(=O)(=O)O | inactive |
| Cc1ccc(N)cc1 | inactive |
| CC(=O)C1CCOC1=O (stereo not given) | inactive |
| O=C(O)Cc1ccccc1 | inactive |
| CNCC(O)c1ccc(O)cc1 (stereo not given) | inactive |

| Compound | Potency |
| --- | --- |
| Cc1ccc(N=C=O)cc1N=C=O | inactive |
| Cc1cccc(N)c1C | inactive |
| CCSC(=O)N1CCCCCC1 | inactive |
| C=CCN=C=S | inactive |
| CCOP(=S)(OCC)Oc1ccc([N+](=O)[O-])cc1 | inactive |
| OCC(O)CCl (stereo not given) | inactive |
| OC[C@@H](O)[C@H]1O[C@@H]2O[C@H](C(Cl)(Cl)Cl)O[C@@H]2[C@H]1O | inactive |
| CC(=O)/C=C/c1ccccc1 | inactive |
| CNC(=O)O/N=C/C(C)(C)S(C)(=O)=O | inactive |
| O=C(O)C(Br)Br | inactive |
| CNC(=O)O/N=C(\SC)C(=O)N(C)C | inactive |
| CC(C)c1cccc(C(C)C)c1O | inactive |
| CN(C)NC(=O)CCC(=O)O | inactive |
| CN(C)CCC#N | inactive |
| CNC(=O)O/N=C/C(C)(C)S(C)=O (stereo not given) | inactive |
| Cc1cc(Cl)ccc1OC(C)C(=O)O (stereo not given) | inactive |
| Cc1cccc(C)c1NC(=O)CN1CCCC1=O | inactive |
| COc1nc(NC(C)C)nc(NC(C)C)n1 | inactive |
| O=C(O)CCCc1ccc(N(CCCl)CCCl)cc1 | inactive |
| ClCCOCCCl | inactive |
